Assay results published in PubChem BioAssay.
The list shows a part of the results. A number with no mark means an inactive call. Calls of active or inactive are those of the source. No stated cut-off is given here; in the data, active means activation above about 22%; inactive means the rest.

The compounds below were run against Peroxisome proliferator-activated receptor gamma (Homo sapiens) (UniProt P37231) (assay: retested PPARg-SRC-2 recruitment enhancers – biochemical, HTS, confirmation (AID 1297;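 further: 0% = vehicle alone and 100% = reference agonist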)). Conditions: biochemical SRC-2 recruitment by PPARgamma; at 8 µM; hits give high values.
Sequence of Peroxisome proliferator-activated receptor gamma (Homo sapiens) (P37231 whole entry, looked up): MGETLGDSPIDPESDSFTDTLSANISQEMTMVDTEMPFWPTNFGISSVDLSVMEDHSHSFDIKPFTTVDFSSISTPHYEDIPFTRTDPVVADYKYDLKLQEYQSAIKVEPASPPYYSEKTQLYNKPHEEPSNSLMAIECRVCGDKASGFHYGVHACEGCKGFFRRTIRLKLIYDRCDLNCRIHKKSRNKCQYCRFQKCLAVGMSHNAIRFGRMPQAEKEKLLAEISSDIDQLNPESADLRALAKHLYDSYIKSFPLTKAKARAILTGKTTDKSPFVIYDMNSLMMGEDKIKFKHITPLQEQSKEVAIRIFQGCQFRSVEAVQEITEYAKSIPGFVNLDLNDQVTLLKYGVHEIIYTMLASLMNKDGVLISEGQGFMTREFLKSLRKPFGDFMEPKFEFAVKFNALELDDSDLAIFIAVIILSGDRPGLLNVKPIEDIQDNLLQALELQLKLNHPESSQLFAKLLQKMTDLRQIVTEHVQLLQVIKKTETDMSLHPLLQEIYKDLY

Row | Structure (SMILES) | activation
1 | O=C(Oc1ccccc1)Oc1ccc2c(c1)oc(=O)c1ccccc12 | 27.9% (active)
2 | Fc1ccc(COc2cccc(-c3n[nH]c(=S)o3)c2)cc1 | 51.6% (active)
3 | CCOC(=O)C1CCN(C(=O)CSc2cc(=O)n(C)c3ccccc23)CC1 | 38.9% (active)
4 | CCn1c(=O)cc(SCC(=O)NCc2ccc3c(c2)OCO3)c2ccccc21 | 22.7% (active)
5 | CSc1c(SCc2ccccc2)cnn(Cc2ccccc2)c1=O | 34.4% (active)
6 | CNC(=S)N1N=C(c2ccccc2)CC1c1ccc(Br)cc1 (stereo unspecified) | 24.2% (active)
7 | O=C(CSc1c2c(nc3ccc(Cl)cc13)CCCC2)NCc1ccco1 | 19.2%
8 | COc1ccc2c(Cl)c(-c3nnco3)sc2c1 | 20.4%
9 | COc1ccc(/C(O)=C2/C(=O)C(=O)N(c3nc(C)c(C)s3)C2c2ccco2)cc1 (stereo unspecified) | 21.9% (active)
10 | COC(=O)Cn1cc(C(=O)c2cccs2)c2ccccc21 | -2.1%
11 | Cc1cc(C)c2c(c1)cc(C)c1nnc(SCC(=O)Nc3cc(C)on3)n12 | 18.6%
12 | CC(=O)n1c(C=Nc2ccccc2)c(O)c2ccccc21 | 2.33%
13 | Cc1cc(C)c2cc(CN(Cc3cccs3)Cc3nnnn3CC3CCCO3)c(=O)[nH]c2c1 (stereo unspecified) | 9.95%
14 | CCn1c(SCC(=O)Nc2cccc(F)c2)nnc1-c1cc2cc(Br)ccc2o1 | 18%
15 | Cc1ccccc1-c1n[nH]c(=S)n1/N=C/c1ccc(-c2ccccc2Br)o1 | 33.5% (active)
16 | Cc1ccc(-c2cc(C(=O)NCc3cn(C)nc3C)c3cc(Br)ccc3n2)cc1 | 25.7% (active)
